The list is not random: actives were taken first. Their share in the collection is about 2.3%.
M1 antag: blocks human M1 muscarinic receptor; P11229; actives 1.3% (n = 360,000); CHO-K1 hM1, Fluo-8 calcium fluorescence, ACh EC80 antagonist; inhibition, % at 3 µM;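 active means percent inhibition above its own plate's cutoff, namely the mean of that plate's compound wells plus 3 SD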;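 further: peak over basal fluorescence ratio during 140 s after agonist addition; 0% = ACh EC80 plus DMSO and 100% = DMSO alone without agonist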
Target sequence (P11229 whole entry, looked up): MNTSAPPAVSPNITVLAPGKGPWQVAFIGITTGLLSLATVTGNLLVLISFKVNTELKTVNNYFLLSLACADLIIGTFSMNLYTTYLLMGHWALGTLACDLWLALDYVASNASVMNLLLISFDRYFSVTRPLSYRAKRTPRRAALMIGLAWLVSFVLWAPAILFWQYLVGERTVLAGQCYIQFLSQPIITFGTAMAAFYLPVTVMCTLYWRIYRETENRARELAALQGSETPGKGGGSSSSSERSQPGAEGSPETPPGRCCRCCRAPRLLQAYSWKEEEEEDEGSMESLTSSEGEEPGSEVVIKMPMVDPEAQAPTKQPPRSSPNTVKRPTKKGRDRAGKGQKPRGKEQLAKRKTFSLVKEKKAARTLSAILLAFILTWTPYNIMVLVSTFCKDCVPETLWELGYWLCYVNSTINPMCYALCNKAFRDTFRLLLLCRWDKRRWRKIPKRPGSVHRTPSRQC
M1 PAM parental: nonselective activator or artifact in parental CHO-K1 calcium assay. activation, % at 3 µM. ATP EC20, Fluo-8 calcium fluorescence; 0% at ATP EC20, 100% at ATP max. actives 0.02% (n = 360,000). AID 602247;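 active means activation above the run cutoff, the mean activation of all test compounds plus 3 SD, cut at about 40% in these data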;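 further: peak over basal fluorescence ratio in a 140 s read after ATP addition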
CHO-K1 Ca ag: M1 agonist counterscreen hit in parental CHO-K1 cells. Fluo-8 calcium fluorescence; scaled to maximal ATP response, vehicle zero. activation, % at 3 µM. actives 0.48% (n = 360,000). AID 602248; in the data active means activation above about 15%;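 further: untransfected CHO-K1 host cells lacking M1 receptor as counterscreen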
CHO-K1 Ca antag: M1 antagonist counterscreen hit in parental CHO-K1 cells; inhibition, % at 3 µM; actives 0.6% (n = 360,000); ATP-induced calcium, Fluo-8 fluorescence;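 active means inhibition above a per-plate cutoff, the plate's mean sample inhibition plus 3 SD, cut at about 24% in these data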;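 further: 0% = DMSO plus EC80 ATP and 100% = DMSO alone without ATP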
M1 ag: activates human CHRM1 receptor. P11229. CHO-K1 hM1, Fluo-8 calcium fluorescence, agonist mode; 0% DMSO, 100% acetylcholine EC100. activation, % at 3 µM. actives 0.33% (n = 360,000);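 active means activation above the run's mean compound activation plus 3 SD, cut at about 16% in these data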;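 further: peak over basal fluorescence ratio within a 140 s kinetic read after compound addition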
CHRM1 PAM: positive allosteric modulators of human M1 muscarinic receptor; CHO-K1 hM1, Fluo-8 calcium fluorescence, ACh EC20; 0% = ACh EC20, 100% = maximal ACh; activation, % at 3 µM; actives 0.088% (n = 360,000); AID 588819; in the data active means activation above about 19%, passing the limit was not always enough
* = called active by the depositor; ! = repeats disagree.

SMILES	M1 antag	M1 PAM parental	CHO-K1 Ca ag	CHO-K1 Ca antag	M1 ag	CHRM1 PAM
CCC(C)c1ccccc1NC(=S)NC(=O)c1ccco1 (stereo not drawn)	-1.4	-5.7	1.2	-4.4	-4.6	0.8
Cc1ccc(C(=O)N(C)c2ccc(OCC(=O)N3c4ccc(C)cc4C4CN(C)CCC43)cc2)cc1 (stereo not drawn)	22.6*	-4.0	-0.3	5.7	-15.1	-29.7
Cc1c(C(=O)OCC(C)(C)CN(C)C)oc2ccccc12	53.4*	16.2	1.0	-9.6	-4.3	-20.2
CC(C)(C)c1ccc(S(=O)(=O)N2CCC(O)(c3ccc(Cl)cc3)CC2)cc1	70.9*	5.4	4.7	-0.9	-3.6	-24.9
CCN1CCN(c2ccc(NC(=O)COc3ccccc3Cl)cc2)CC1	31.7*	-5.4	-0.2	3.1	-5.0	-15.4
O=C(NC(=S)NNC(=O)c1ccco1)c1ccc(Br)cc1	-4.4	6.1	17.9*	-2.2	24.9*	2.0
O=Nc1c(O)n(Cc2cccc(C(F)(F)F)c2)c2ccccc12	2.4	8.8	0.1	2.6	19.1*	14.9
Cc1ccc(Oc2ncnc(N)c2[N+](=O)[O-])cc1	3.2	9.3	0.2	-12.8	3.9	13.6
CCS(=O)(=O)c1ccc2oc(SCC(=O)NC(C)C3CC4CCC3C4)nc2c1 (stereo not drawn)	7.7	-8.8	1.5	24.9*	-3.4	-2.8
COc1ccc(C2c3[nH]c4ccccc4c3C[C@H]3C(=O)N(c4ccccc4C(=O)N4CCC(C(=O)O)CC4)C(=O)N23)cc1 (stereo partly drawn)	-6.8	-8.6	0.1	-0.5	-2.2	1.1
CC(NC(=O)Nc1ccc(Cl)cc1)c1ccccc1 (stereo not drawn)	-9.7	4.6	28.6*	1.2	0.6	1.9
COc1ccc(COc2cc(-c3cccc(OC)c3)nc3ccc(NC(=O)c4ccc(C)cc4)cc23)cc1	13.5	8.3	2.5	-6.1	-2.4	-6.2
COc1cccc(-c2c(NC(=O)c3ccco3)n(-c3ccc(C)cc3)nc(C)c2=O)c1	-0.9	-5.7	-0.5	32.4*	-1.2	8.6
COc1ccc(S(=O)(=O)N2CCC(C(=O)N(CC(C)C)C3CCS(=O)(=O)C3)CC2)cc1OC (stereo not drawn)	5.5	-0.5	0.0	9.3	-4.5	-2.0
CN(C)c1ccc(/C=C/C(=O)c2cccc(Br)c2)cc1	81.5*	4.8	53.5*	39.8*	163.8*	-33.4
O=c1cc(-c2ccc(O)cc2)oc2cc(O)cc(O)c12	-11.8	-11.6	0.4	7.6	-0.7	-1.0
CCOC(=O)c1cc(=O)c2ccc(OCC(=O)Nc3ccc(F)cc3)cc2o1	-8.4	9.9	24.9*	-1.4	10.5	8.5
O=S1(=O)N=C(N2CCc3ccccc3C2)c2ccccc21	36.4*	-3.4	0.7	2.2	-5.0	-16.2
Cn1cnc2cc(NCc3ccccc3Cl)ccc21	-8.2	7.8	2.1	-6.2	-11.1	1.6
CCc1nc2ccc(C(=O)N3CCN(c4cccc(C(F)(F)F)c4)CC3)cc2nc1CC	47.0*	17.8	-0.2	-17.1	-5.5	-22.9
CN(/N=C/c1cc([N+](=O)[O-])ccc1O)c1ccccc1	-8.6	28.2	3.4	-13.6	-4.1	8.9
Cc1oc(-c2ccccc2F)nc1CS(=O)(=O)CC(=O)NC1CCCC(C)C1C (stereo not drawn)	-13.1	20.1	1.4	-5.9	-1.0	9.5
C=CCNc1nc2c(c(=O)n(C)c(=O)n2C)n1CC	-0.4	-9.2	1.1	30.5*	-1.4	6.6
COc1ccc(C2CCCN2C(=O)Nc2cccc(C(C)=O)c2)cc1OC (stereo not drawn)	21.9	-6.5	0.4	26.2*	-0.3	-6.1
O=C(CSc1ccccc1)N1CCCC(N2CCN(c3ccccc3)CC2)C1 (stereo not drawn)	28.4	4.0	0.9	-12.6	-4.9	-10.9
SMILES	M1 antag	M1 PAM parental	CHO-K1 Ca ag	CHO-K1 Ca antag	M1 ag	CHRM1 PAM
CCCCN(C)C(=O)C1CCN(Cc2ccc(OCc3ccccc3)cc2)CC1	41.0*	-4.0	0.6	3.3	-6.2	-20.6
Nc1nonc1-n1nnc(C(=O)N/N=C/c2cccnc2)c1CSc1ccc(Cl)cc1	29.0	14.2	15.7*	-3.6	3.4	-15.9
COc1ccc(-n2cc(-c3ccccc3)c3c(NCCCN4CCOCC4)ncnc32)cc1	11.3	-7.5	4.2	-19.8	-5.9	-6.2
CCn1c(=O)c(-c2cc(=O)[nH][nH]2)c(O)c2ccccc21	-5.4	18.1	0.2	-14.3	-8.1	11.4
O=S(=O)(Nc1nc2ccccc2[nH]1)c1ccc2ccccc2c1	65.0*	27.8	1.7	-8.3	-8.2	-21.8
Oc1ccc(/C=N/Nc2nc(-c3cccnc3)nc3ccccc23)c(O)c1	9.2	11.7	5.5	-4.6	-1.2	-3.4
CC(Oc1ccc(C(=O)c2ccccc2)cc1)C(=O)Nc1ccc(S(N)(=O)=O)cc1 (stereo not drawn)	4.6	23.4	17.5*	0.3	13.8	1.4
CC(Oc1ccccc1F)c1nnc(SCC(=O)Nc2ccc(N3CCOCC3)cc2)o1 (stereo not drawn)	-3.4	6.9	0.3	-3.7	-0.1	4.0
COc1ccccc1-c1cnc(C(O)c2ccc(Cl)cc2C)[nH]1 (stereo not drawn)	-2.5	2.3	0.8	-1.8	1.9	1.1
COc1cc(C)ccc1OCc1cc(C(=O)NC2CCOCC2)no1	-7.1	9.5	0.3	-5.6	-3.5	4.2
COC(=O)C1CCN(C(=O)COC(=O)c2cc(-c3cccs3)nn2-c2ccccc2)CC1	16.0	-21.7	0.6	0.9	-7.8	-15.2
O=C(NCCc1cccc(F)c1)C1CCN(S(=O)(=O)c2ccc(F)cc2)CC1	-13.6	9.8	3.0	-3.8	-1.1	8.9
CC(=O)Nc1ccc2c(c1)CN(c1cc(C)ccc1C)CO2	2.4	-13.9	8.3	24.8*	1.8	-4.1
C(#CC12CC3CC(CC(C3)C1)C2)CN1CCOCC1	-11.4	-1.8	0.3	-4.3	-4.0	9.1
Cc1cccc(Cc2c(C)nc3nc(SCC(=O)O)nn3c2C)c1	1.2	-6.2	-0.5	-8.4	-0.6	6.5
N#CC1=C2SCCN2C(=O)C(C#N)C12CCCCC2 (stereo not drawn)	10.5	-7.6	-0.1	25.3*	-3.7	-3.1
CC(C)CNC(=O)C1(C)CCCN1C(=O)c1cccnc1Oc1ccccc1 (stereo not drawn)	1.0	-6.7	0.0	-0.3	0.7	-1.6
COc1ccc(CN(C)CC(O)COC(c2ccccc2)c2ccccc2)c(OC)c1OC (stereo not drawn)	20.3	0.0	27.8*	-3.4	-9.9	-22.6
O=C(CCC(=O)Nc1ccccc1Cl)NNC(=O)Nc1cccc([N+](=O)[O-])c1	-2.0	6.4	0.0	3.2	-2.0	5.1
Cc1cc(C)nc(NCCCc2ccccc2)n1	7.4	24.3	0.7	-9.6	-5.5	-6.3
CN(C)CCN(Cc1ccccc1)C(=O)c1[nH]c(C(F)(F)F)nc1-c1ccccc1	-15.1	8.2	0.6	-11.3	-3.5	-0.9

Source: PubChem BioAssay
